Hit rate of the full screen: of about 5,500 compounds, about 2,000 (36%) were called active. About 18% were inconclusive and are not listed. Rule as the data show it: active = normalized growth mostly below about 0.91 (no sharp cut-off); inconclusive = no clear call, values can overlap the other calls; inactive = mostly above about 0.92. This is one part of the list.
Assay: chemical genetic growth profiling, strain panel (AID 1159580);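 also: tested at 20 µM; growth read once vehicle control cultures reached saturation at 30 °C; 1 = growth at the plate median or of vehicle wells; lower values mean less growth of the strain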
Conditions: S. cerevisiae deletion strains, growth OD

Measured: normalized growth

C[C@@H]1CC[C@]2(C(=O)O)CC[C@]3(C)C(=CCC4[C@@]5(C)CC[C@H](O)C(C)(C)C5CC[C@]43C)C2[C@H]1C (stereo partly drawn)
active: locus YKL085W, strain MDH1 (second series), hits give low values 1.33 [resistant] | locus YKL085W, strain MDH1, hits give low values 1.33 [resistant]
inactive: locus YJR043C, strain POL32, hits give low values 1.06 | locus YJR066W, strain TOR1, hits give low values 1.02 | locus YKL068W, hits give low values 1.01 | locus YKL160W, strain elf1, hits give low values 1 | locus YKL190W, strain CNB1, hits give low values 1.02 | locus YKR001C, strain vps1, hits give low values 1.02 | locus YKR026C, strain gcn3, hits give low values 0.996 | locus YKR091W, strain srl3, hits give low values 0.991 | locus YLL001W, strain dnm1, hits give low values 0.989 | locus YLL026W, hits give low values 0.989 | locus YLL041C, strain sdh2, hits give low values 0.995 | locus YLR027C, strain aat2, hits give low values 1.01 | locus YLR039C, strain RIC1, hits give low values 1.14 | locus YLR058C, strain SHM2, hits give low values 1.04 | locus YLR102C, strain apc9, hits give low values 0.987 | locus YLR113W, strain HOG1, hits give low values 0.995 | locus YLR221C, strain rsa3, hits give low values 1 | locus YLR258W, strain gsy2, hits give low values 1.01 | locus YLR262C, strain YPT6 (second series), hits give low values 1.02 | locus YLR262C, strain YPT6, hits give low values 1.11 | locus YLR268W, strain sec22, hits give low values 1.01 | locus YLR320W, strain mms22, hits give low values 1.01 | locus YLR330W, strain CHS5, hits give low values 1.03 | locus YLR342W, strain FKS1 (second series), hits give low values 1.02 | locus YLR342W, strain FKS1, hits give low values 1 | locus YLR357W, strain rsc2, hits give low values 0.975 | locus YLR370C, strain arc18, hits give low values 0.998 | locus YLR371W, strain rom2, hits give low values 0.995 | locus YLR384C, strain iki3, hits give low values 0.995 | locus YLR418C, strain cdc73, hits give low values 1.02 | locus YML016C, strain PPZ1, hits give low values 1.03 | locus YML032C, strain rad52, hits give low values 0.988 | locus YML120C, strain ndi1, hits give low values 0.999 | locus YML124C, strain tub3, hits give low values 0.999 | locus YMR058W, strain fet3, hits give low values 1.01 | locus YMR078C, strain ctf18, hits give low values 0.976 | locus YMR125W, strain sto1, hits give low values 0.986 | locus YMR129W, hits give low values 0.997 | locus YMR205C, strain PFK2, hits give low values 0.991 | locus YMR223W, strain ubp8, hits give low values 0.992 | locus YMR231W, strain pep5, hits give low values 0.998 | locus YMR263W, strain SAP30, hits give low values 1.04 | locus YMR307W, strain GAS1, hits give low values 1.15 | locus YNL067W, strain RPL9B, hits give low values 1.06 | locus YNL071W, strain lat1, hits give low values 1.01 | locus YNL128W, strain TEP1, hits give low values 1.04 | locus YNL183C, strain NPR1, hits give low values 0.993 | locus YNL209W, strain ssb2, hits give low values 0.993 | locus YNL233W, strain BNI4, hits give low values 1.05 | locus YNL248C, strain rpa49, hits give low values 1.01 | locus YNL250W, strain rad50, hits give low values 0.997 | locus YNL271C, strain bni1, hits give low values 0.991 | locus YNL298W, strain CLA4, hits give low values 1.01 | locus YNL307C, strain MCK1, hits give low values 1.01 | locus YNL322C, strain KRE1 (second series), hits give low values 0.979 | locus YNL322C, strain KRE1, hits give low values 1.03 | locus YNR049C, strain mso1, hits give low values 0.993 | locus YNR052C, strain pop2, hits give low values 0.982 | locus YOL012C, strain htz1 1.17 | locus YOL147C, strain pex11, hits give low values 0.992 | locus YOR001W, strain rrp6, hits give low values 1.01 | locus YOR061W, strain CKA2, hits give low values 1.03 | locus YOR069W, strain VPS5, hits give low values 1.02 | locus YOR070C, strain gyp1, hits give low values 1.01 | locus YOR080W, strain dia2, hits give low values 0.998 | locus YOR083W, strain WHI5, hits give low values 0.99 | locus YOR106W, strain vam3, hits give low values 1.01 | locus YOR136W, strain idh2, hits give low values 0.993 | locus YOR144C, strain elg1, hits give low values 0.99 | locus YOR184W, strain ser1, hits give low values 1.03 | locus YOR231W, strain MKK1, hits give low values 1.02 | locus YOR265W, strain rbl2, hits give low values 0.999 | locus YOR270C, strain vph1, hits give low values 1 | locus YOR290C, strain snf2, hits give low values 0.995 | locus YOR316C, strain cot1, hits give low values 1.01 | locus YPL051W, strain arl3, hits give low values 1.01 | locus YPL055C, strain LGE1, hits give low values 1.1 | locus YPL078C, strain atp4, hits give low values 1 | locus YPL106C, strain sse1, hits give low values 0.984 | locus YPL240C, strain hsp82, hits give low values 1.01 | locus YPL256C, strain CLN2, hits give low values 0.993 | locus YPR119W, strain clb2, hits give low values 1 | locus YPR141C, strain kar3, hits give low values 0.998 | locus YPR163C, strain tif3, hits give low values 0.997 | locus YPR167C, strain met16, hits give low values 1.01 | strain wtn01, hits give low values 1.02

From PubChem BioAssay AID1159580 (chemical genetic matrix, 2015)
